SARS PLP yeast: qHTS of Yeast-based Assay for SARS-CoV PLP | S. cerevisiae expressing SARS-CoV PLpro, growth rescue | actives 0.19% (n = 330,000) | Potency, µM (doses to about 32.9 µM), for the others: at the highest dose activity, positive = growth rescue, usual class: activators | AID 485353, 2010; calls by dose curve; further: 0% is about no effect; nearly all actives have a fitted effect of over 55% in size
Giardia FBPA inh-1: qHTS Assay for Inhibitors of Fructose-1,6-bisphosphate Aldolase from Giardia Lamblia; purified Giardia FBPA; Potency, µM (titrated, usually from 59.6 µM), inactives show at the highest dose activity, negative = inhibition, usual class: inhibitors; actives 0.71% (n = 290,000); further: on the % scale 0 is the no-effect control and ±100 the full control effect; nearly all actives have a fitted effect of over 55% in size
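40 nM FBPA preincubated 10 min at RT with compound (up to 57.5 uM final), then substrate plus GAPDH/TPI/NAD/arsenate coupling and diaphorase/resazurin added. Fluorescence read after 20 min at RT, 525/598 nm.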
Tb PYK inh: qHTS of Trypanosoma Brucei Inhibitors | actives 0.12% (n = 410,000) | TbPYK enzyme, Kinase-Glo Plus ATP luminescence, 45 min | Potency, µM (titrated, usually from 76.8 µM), without a hit: at the highest dose activity, negative = inhibition, most hits filed as inhibitors | pyruvate kinase (Trypanosoma brucei), Q57TT1; further: on the % scale 0 is the no-effect control and ±100 the full control effect; nearly all actives have a fitted effect of over 50% in size
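Glycolytic pyruvate kinase of T. brucei was incubated with substrate, test compound and 130 uM ADP for 45 minutes at room temperature. Luminescent Kinase-Glo Plus signal was measured after 10 minutes.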
LmPK inhibitor: qHTS Assay for Inhibitors of Leishmania Mexicana Pyruvate Kinase (LmPK); purified LmPK, Kinase-Glo ATP luminescence, 1 h; actives 0.37% (n = 290,000); Q27686; Potency, µM (doses to about 57.5 µM), inactives show top-dose activity change, negative = inhibition, hits mostly inhibitors; further: on the % scale 0 is the no-effect control and ±100 the full control effect
Target sequence (Q27686 whole entry, looked up): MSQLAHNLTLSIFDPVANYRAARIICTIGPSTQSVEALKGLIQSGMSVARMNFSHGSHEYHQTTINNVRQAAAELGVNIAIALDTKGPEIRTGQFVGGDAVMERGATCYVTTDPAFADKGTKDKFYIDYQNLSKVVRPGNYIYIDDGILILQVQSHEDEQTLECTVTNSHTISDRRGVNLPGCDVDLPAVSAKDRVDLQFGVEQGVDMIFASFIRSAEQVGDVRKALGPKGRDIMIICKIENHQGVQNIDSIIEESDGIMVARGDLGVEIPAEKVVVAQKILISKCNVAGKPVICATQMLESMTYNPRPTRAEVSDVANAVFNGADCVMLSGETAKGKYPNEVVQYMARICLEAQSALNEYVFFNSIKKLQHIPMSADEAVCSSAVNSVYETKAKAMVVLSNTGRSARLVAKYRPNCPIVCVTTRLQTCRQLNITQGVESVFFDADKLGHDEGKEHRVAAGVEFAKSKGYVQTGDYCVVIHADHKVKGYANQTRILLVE
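In 50 mM imidazole pH 7.2 with 7 mM MgCl2, LmPK (0.1 nM) turned over PEP (0.5 mM) and ADP (0.1 mM) for 1 h at room temperature. Luciferase read-out of ATP.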
RE007 growth inh: qHTS Assay for Inhibitors of the HIV-1 protein Vpr; actives 0.21% (n = 360,000); S. pombe RE007 Vpr strain, BacTiter-Glo ATP luminescence, 24 h; Potency, µM (doses to about 92.2 µM), for the others: at the top dose activity change, negative = less growth, most hits filed as inhibitors; active means well fitted falling curve with a large enough effect; inconclusive means small, poorly fitted or top-dose-only effect; inactive means no such curve, though single readings can be large or run the other way; further: on the % scale 0 is the no-effect control and ±100 the full control effect; nearly all actives have a fitted effect of over 50% in size
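Fission yeast RE007 carrying one integrated HIV-1 vpr copy, seeded at OD 0.01 in PMG+AL medium with 23 nL pinned compound. Grown 24 h at 30 degrees; viability read by BacTiter-Glo luminescence after 5 min.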
Giardia growth: qHTS Assay for Inhibitors of Fructose-1,6-bisphosphate Aldolase from Giardia Lamblia: Giardia lamblia growth inhibition. shares compounds with Giardia FBPA inh-1. Giardia lamblia trophozoite growth inhibition. Potency, µM (doses to about 57.5 µM), inactives show at the top dose activity change, negative = inhibition, actives largely listed as inhibitors. actives 5% (n = 1,500). AID 2785, 2010;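 further: trophozoites exposed to compound for 48 h at 37 °C; on the % scale 0 is the no-effect control and ±100 the full control effect; nearly all actives have a fitted effect of over 70% in size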
Mammal cell tox: qHTS Assay for Inhibitors of Fructose-1,6-bisphosphate Aldolase from Giardia Lamblia: Mammalian cellular toxicity; shares compounds with Giardia FBPA inh-1; mammalian cell viability counter-screen, qHTS; Potency, µM (series often up to 57.5 µM), for the others: at the top dose viability change, negative = toxicity, usual class: inhibitors; actives 4% (n = 1,500); AID 2786, 2010;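 further: Chinese hamster ovary cells used as mammalian cytotoxicity surrogate; viability measured as cellular ATP by luminescence; compound exposure lasted 48 h before reading; on the % scale 0 is the no-effect control and ±100 the full control effect; nearly all actives have a fitted effect of over 60% in size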
Giardia FBPA inh-2: qHTS Assay for Inhibitors of Fructose-1,6-bisphosphate Aldolase from Giardia Lamblia: Primary screen confirmation. shares compounds with Giardia FBPA inh-1. purified Giardia aldolase enzyme activity, qHTS. Potency, µM (doses to about 57.5 µM), inactives show top-dose activity change, negative = inhibition, most hits filed as inhibitors. actives 5% (n = 1,500). AID 2787, 2010; further: on the % scale 0 is the no-effect control and ±100 the full control effect; nearly all actives have a fitted effect of over 45% in size
Rabbit aldolase: qHTS Assay for Inhibitors of Fructose-1,6-bisphosphate Aldolase from Giardia Lamblia: Rabbit FBPA Selectivity; shares compounds with Giardia FBPA inh-1; Rabbit muscle FBPA enzyme inhibition, selectivity counter-screen; Potency, µM (top dose mostly 57.5 µM), for the others: top-dose activity, negative = inhibition, most hits filed as inhibitors; actives 4% (n = 1,500); AID 2794, 2010; further: on the % scale 0 is the no-effect control and ±100 the full control effect; nearly all actives have a fitted effect of over 60% in size
GAPDH coupling: qHTS Assay for Inhibitors of Fructose-1,6-bisphosphate Aldolase from Giardia Lamblia: Coupling assay counterscreen confirmation; actives 6% (n = 1,500); Potency, µM (series often up to 57.5 µM), inactives show top-dose activity change, negative = inhibition, most hits filed as inhibitors; shares compounds with Giardia FBPA inh-1; GAPDH coupling enzyme counterscreen, biochemical, qHTS; further: on the % scale 0 is the no-effect control and ±100 the full control effect; nearly all actives have a fitted effect of over 55% in size
An asterisk follows results filed as active; ? = inconclusive; . = no result shown; [ ] = remark or other dose. Most compounds without a hit are left out; they make up all but 1.1% or so of the library. Unless noted, the call rests on the fitted dose curve; in most records, active means well fitted curve in the direction sought with a large enough effect; inconclusive means small, poorly fitted or top-dose-only effect, or another doubt; inactive means no such curve, though single readings can be large; an effect the other way counts as inactive or inconclusive. Potency means the concentration at half of the fitted maximal effect.

SMILES | SARS PLP yeast | Giardia FBPA inh-1 | Tb PYK inh | LmPK inhibitor | RE007 growth inh | Giardia growth | Mammal cell tox | Giardia FBPA inh-2 | Rabbit aldolase | GAPDH coupling
Cc1cccc(OCCn2ccnc2)c1C | -1.0% | 22.4µM* | 1.5% | -1.4% | 19.5% | 10.3% | 0.8% | -0.8% | 5.2% | 6.8%
O=C1/C(=C/c2ccco2)SC(=S)N1c1cccnc1 | -0.3% | 8.89µM* | ? | 5.0% | ? | ? | -5.1% | -14.4% | -0.7% | -3.3%
CN(C)c1ncnc2c1NC1=C(S2)C(=NCCCC(=O)O)CC(C)(C)C1 | -2.9% | ? | -25.0% | -2.3% | -26.5% | -2.7%[38.3 µM] | -18.8% | -17.0% | -11.9% | -22.8%
Cc1snc2sc(C(=O)c3ccc(F)cc3)c(N)c12 | 0.7% | 6.29µM* | -1.9% | -4.0% | -6.3% | 3.2%[38.3 µM] | -23.9% | 39.8µM* | ? | ?
CCc1ccc(Nc2n[n+](-c3ccccc3)c(-c3ccc(SC)cc3)s2)cc1 | -2.2% | -25.4% | -14.0% | -5.8% | 3.3% | . | . | . | . | .
Cc1cc(C)c(S(=O)(=O)Nc2ccc(O)cc2)cc1C | -12.5% | -3.2% | 1.9% | 4.8% | -3.4% | . | . | . | . | .
CCOc1ccc(OCC)c(NC(=O)c2cnc(SC)nc2-c2ccccc2)c1 | . | . | -16.1% | . | . | . | . | . | . | .
Cc1ccc(NC(=S)c2ccncc2)cc1 | 0.2% | 28.2µM* | -8.0% | 0.6% | -5.3% | 23.3% | 0.8% | 6.0% | -1.9% | 7.5%
O=C(NNC(=O)c1ccccn1)c1cccc([N+](=O)[O-])c1 | -1.3% | 9.98µM* | -1.8% | 0.4% | 8.1% | ? | ? | -1.3% | -6.3% | -26.2%
Cc1ccc(NC(=O)CNCc2ccccc2Cl)cc1S(=O)(=O)N(C)C | -1.3% | 22.4µM* | -10.0% | -5.9% | -5.8% | ? | -5.6% | 5.6% | 1.6% | 2.0%
CCOCCc1nnc(NC(=O)C(=O)c2cc(C)n(-c3ccc(Cl)cc3)c2C)s1 | . | . | 2.2% | . | . | . | . | . | . | .
CN(C)CCNC(C(=O)Nc1cccc(C(F)(F)F)c1)c1ccccc1 (stereo unspecified) | -0.3% | 17.7µM* | 2.3% | -0.4% | 8.1% | -7.7% | -7.7% | 1.1% | 1.3% | 6.4%
CCOc1ccc(C(=O)NCc2nc3cccnc3n2Cc2ccc(F)cc2)cc1OCC | . | . | 1.6% | . | . | . | . | . | . | .
Cc1ccccc1-c1noc(CCC(=O)Nc2cccc(C)c2C)n1 | . | . | -3.8% | . | . | . | . | . | . | .
CCOC1C(=O)NC(=O)N1Cc1ccccc1 (stereo unspecified) | 0.9% | 28.2µM* | 4.6% | -1.3% | 13.9% | 11.5% | -7.0% | 12.7% | 10.2% | 4.7%
